Records with an inconclusive call do not appear. Entries that show only a call come without a potency. Calls of active or inactive are those of the source. Calls come from the whole dose curve; as a rule, active = well fitted curve in the direction sought with a large enough effect; inconclusive = small, poorly fitted or top-dose-only effect, or another doubt; inactive = no such curve, though single readings can be large; an effect the other way counts as inactive or inconclusive.

One experiment can be described thus: qHTS Assay for Identifying Gametocytocidal Compounds (AID 743244).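 Note: actives lower the fluorescent signal which means gametocytes are killed.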 The settings on record: P. falciparum 3D7 stage III-V gametocytes, alamarBlue, 72 h; max response: stronger effect = lower value. A digest of the protocol:
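In this qHTS viability screen, late-stage 3D7 gametocytes are incubated with compound for 72 h, then with alamarBlue for 24 h; reduced resorufin fluorescence marks killing.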
(In general: In qHTS, concentration-response curves come from the screen itself.)
For `CO/N=C(/C(=O)N[C@@H]1C(=O)N2C(C(=O)O)=C(Cn3nnc(C)n3)CS[C@H]12)c1csc(N)n1`, the max response is -11.7% (inactive). Regarding `CC(=O)Nc1ccn(C2COC(COC(=O)c3ccccc3)O2)c(=O)n1` (configuration not stated), the max response was -5.34% (inactive). With `CCOC(=O)c1ccc(OCCN2C[C@H](O)[C@@H](O)[C@H](O)[C@H]2CO)cc1`, the max response is -1.08% (inactive). For the molecule `COc1cc(NS(=O)(=O)c2ccc(N)cc2)nc(C)n1`, the max response was 34.9% (inactive).

A short description of a further experiment: qHTS assay for measurement of the activity of small molecule inhibitors on Zika virus induced Caspase-3 activity in human iPSC derived neural progenitor cells (hNPCs) (AID 1224857). Note: nearly all actives have a fitted effect of over 65% in size. The settings on record: hNPCs ZIKV-induced caspase-3/7, Caspase-Glo luminescence, 6 h; series mostly up to 45.7 µM. A digest of the protocol: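 In medium with heparin 2 ug/ml and cyclopamine 2 uM, hNPCs (350 cells/well) received compound for one hour and then Zika virus at 2 FFU/cell; caspase activity was measured by Caspase-Glo 3/7 luminescence 6 h post-infection.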
For `CCCCN(CCN(CCCC)C(=O)N1CCOCC1)C(=O)N1CCOCC1`, the Potency entry is “inactive”. Regarding `CCC(CN)=C(c1ccccc1)c1ccccc1`, the Potency result is “inactive”. Turning to `CC[N+]1(CC)CCC(=C(c2ccccc2)c2ccccc2)C1C` (configuration not stated), the Potency entry is “inactive”. On the same count and under the same terms, the result for `O=C(O)CCCC[P+](c1ccccc1)(c1ccccc1)c1ccccc1` reads “inactive”. Turning to `OC1(c2ccc(Cl)c(C(F)(F)F)c2)CCN(CCCC(c2ccc(F)cc2)c2ccc(F)cc2)CC1`, the Potency result was “inactive”. With `CCCCC(O)/C=C(C)/C=C/C=C/C(=O)N1CCCC1=O` (configuration not stated), the Potency result was “inactive”. Same read-out and setting: for `COC(=O)c1cc(S(N)(=O)=O)ccc1OC` the value was “inactive”; for `CCCCCOc1ccc(C2SC(=O)NC2=O)cc1OCC` (configuration not stated), “inactive”; for `CO/N=C(\C(=O)O)c1csc(NC(=O)CCl)n1`, “inactive”.

On to `NC(=O)NS(=O)(=O)c1ccc(Cl)cc1`, for which the Potency result was “inactive”. The same measure, in the same setting: the result for `COc1ccc([C@@H]2Sc3ccccc3NC(=O)[C@@H]2O)cc1` reads “inactive”; that for `CO/N=C(/C(=O)N[C@@H]1C(=O)N2C(C(=O)O)=C(Cn3nnc(C)n3)CS[C@H]12)c1csc(N)n1`, “inactive”; that for `CCS(=O)(=O)c1ccc(OC)c(C(=O)OC)c1`, “inactive”.

Source of the values: PubChem BioAssay (NCATS).
